From PubChem BioAssay (NCI)
This is part of a sample that, as a whole, favours compounds with a hit. Of some 79,000 tested, about 15% had one in any assay. A number with no mark means an inactive call. Cut-off read from the data, not from the text of the source: active = growth inhibition above about 70%; inactive = the rest.

Experiment: NCI Yeast Anticancer Drug Screen. Data for the mlh1 rad18 strain (AID 175)
Conditions: S. cerevisiae mlh1 rad18 strain growth inhibition; at 50.0 µM; hits give high values
Method in brief: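 Steps: expose repair-defective yeast to compound; measure growth; express inhibition against vehicle-treated controls.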

**Q.** With `S=c1nc2[nH]c3ccccc3c2n[nH]1` as the compound, how does the growth inhibition read?
**A.** 6.45%

**Q.** For `CSc1nsc(N)n1`, which growth inhibition is on record?
**A.** 20.7%

**Q.** With `C=CC(C)(C)n1cc(C2=C(O)C(=O)C(c3cn(C(C)(C)C=C)c4ccccc34)=C(O)C2=O)c2ccccc21` as the compound, how does the growth inhibition read?
**A.** -13.4%

**Q.** For `CC(C)N1CC(=O)N2CSCC2C1=O` (stereo not drawn), which growth inhibition is on record?
**A.** 3.25%

**Q.** With `O=C(O)c1cc(I)ccc1O` as the compound, how does the growth inhibition read?
**A.** 26.9%

**Q.** With `Cn1c(=O)c2[nH]c(CCCCC(=O)O)nc2n(C)c1=O` as the compound, how does the growth inhibition read?
**A.** 4.2%

**Q.** Which growth inhibition does the source give for `CC(C)(N)CO[C@H]1C[C@H]2CC[C@@]1(C)C2(C)C` here?
**A.** -6.15%

**Q.** For `Cn1c2ccccc2c2nnc(NCCCCO)nc21`, which growth inhibition is on record?
**A.** 41.2%

**Q.** Which growth inhibition does the source give for `CCOC(C=O)OCC` here?
**A.** -10.9%

**Q.** Which growth inhibition does the source give for `CCC(C)C1CCC(O)CC1` (stereo not drawn) here?
**A.** 18.9%

**Q.** Which growth inhibition does the source give for `C[C@H](CCC[C@H](C)OS(=O)(=O)c1ccccc1)OS(=O)(=O)c1ccccc1` here?
**A.** -16.6%

**Q.** With `Cc1cccc(C)c1NC(=S)/N=C\c1c(O)[nH]c(=O)[nH]c1=O` as the compound, how does the growth inhibition read?
**A.** -57.2%

**Q.** With `C=CC(=O)OC1CCC(C(C)(C)CC)CC1` (stereo not drawn) as the compound, how does the growth inhibition read?
**A.** -18.5%

**Q.** Which growth inhibition does the source give for `CC(=O)c1cccc(N(C)S(=O)(=O)c2ccc(C)cc2)c1` here?
**A.** 37.9%

**Q.** Which growth inhibition does the source give for `O=C1CSc2ccccc2N1` here?
**A.** 11.2%

**Q.** For `OCC1OC(n2ccc3c2ncn2ncnc32)C(O)C1O` (stereo not drawn), which growth inhibition is on record?
**A.** -47.8%

**Q.** With `O=[N+]([O-])c1ccc2[nH]c(=S)n(/C=C(/c3ccc(Cl)cc3Cl)S(=O)(=O)Cc3ccc(Cl)cc3Cl)c2c1` as the compound, how does the growth inhibition read?
**A.** -13.1%

**Q.** For `C=C(C)[C@@H]1CC[C@]2(CO)CC[C@]3(C)[C@H](CC[C@@H]4[C@@]5(C)CC[C@H](O)C(C)(C)[C@@H]5CC[C@]43C)[C@@H]12`, which growth inhibition is on record?
**A.** 29.1%

**Q.** Which growth inhibition does the source give for `CCCCCC(=O)OCCC1CCCCC1` here?
**A.** 31.2%

**Q.** With `CCOC(=O)/C(C#N)=C\c1c[nH]c2ccccc12` as the compound, how does the growth inhibition read?
**A.** 59.2%

**Q.** For `O=C1NCC2CCCC1C2` (stereo not drawn), which growth inhibition is on record?
**A.** 1.7%

**Q.** For `CSCCC(NC(=O)C(Cl)Cl)C(=O)O` (stereo not drawn), which growth inhibition is on record?
**A.** 3.4%

**Q.** With `COc1cc(OC)c2cc(C(=O)c3ccc(C#N)cc3)c(=O)oc2c1` as the compound, how does the growth inhibition read?
**A.** 32.2%

**Q.** With `C#CCSc1nnnn1-c1ccccc1` as the compound, how does the growth inhibition read?
**A.** 12.4%

**Q.** For `O=Cc1ccc(F)cc1`, which growth inhibition is on record?
**A.** -17.4%

**Q.** Which growth inhibition does the source give for `NC(CSSCC(N)C(=O)O)C(=O)O` (stereo not drawn) here?
**A.** -2.05%

**Q.** With `C=CCC(OC(C)=O)c1ccc(OC)c(OC)c1` (stereo not drawn) as the compound, how does the growth inhibition read?
**A.** 9.5%

**Q.** Which growth inhibition does the source give for `CSc1nc2[nH]ncc2c(=O)[nH]1` here?
**A.** -6.15%

**Q.** Which growth inhibition does the source give for `Cc1cc2nc(C)c(C)nc2cc1C` here?
**A.** -20.4%

**Q.** For `C=CCC(OC(C)=O)c1ccc(C(C)C)cc1` (stereo not drawn), which growth inhibition is on record?
**A.** 5.45%

**Q.** With `CCOC(=O)C1(N)CCCCC1` as the compound, how does the growth inhibition read?
**A.** 11.8%

**Q.** For `Cc1ccc(S(N)(=O)=O)cc1Cl`, which growth inhibition is on record?
**A.** 16.6%

**Q.** For `CC(=O)c1cccc(NS(=O)(=O)c2ccc(C)cc2)c1`, which growth inhibition is on record?
**A.** 35.9%

**Q.** Which growth inhibition does the source give for `NC(CCl)=NCC12CC3CC(CC(C3)C1)C2` here?
**A.** 56.9%

**Q.** With `CCOC(=O)CNC` as the compound, how does the growth inhibition read?
**A.** -10.9%

**Q.** For `CC(=O)NCNC(C)=O`, which growth inhibition is on record?
**A.** -0.6%

**Q.** With `CC(CCC#N)(CCC#N)C(=O)c1ccccc1` as the compound, how does the growth inhibition read?
**A.** 7.65%

**Q.** Which growth inhibition does the source give for `O=S(=O)(O)c1cccc2cccnc12` here?
**A.** -0.5%
